Common to all, as to experiment: qHTS profiling for inhibitors of Plasmodium falciparum proliferation (AID 504749); further: nearly all actives have a fitted effect of over 60% in size
Holding throughout (settings): P. falciparum in erythrocytes, SYBR Green DNA, 72 h; series mostly up to 28.7 µM

The test system of one assay is CP269. Put shortly: (§1)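 Readout was DNA-dye fluorescence from lysed cultures, ex 485/em 535 nm. Parasitized red cells had grown 72 h with compound; data scaled between 0.29 uM artemisinin and DMSO wells and corrected using vehicle-only plates.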
Another assay concerns CP286. The method, boiled down: as §1
A further assay deals with CP291. The method, boiled down:
as §1

For the next assay, the system named is CP297. The method, boiled down: as §1
Another assay relates to CP305. Put shortly: as §1
Another assay relates to CP315. Put shortly: as §1
The next assay relates to CP325. The method, boiled down:
as §1

A further assay has as its system CP329. Put shortly: as §1
For another assay, the system named is DFO2036. Put shortly: as §1
A further assay relates to DIV14. The method, boiled down: as §1
For another assay, the system named is DIV17. Put shortly:
as §1

For another assay, the system named is DIV30. Put shortly:
as §1

For the next assay, the system named is Dd2. The method, boiled down:
as §1

The test system of a further assay is ECU. Put shortly: as §1
In a further assay the test system is FAB9. Put shortly: as §1
Another assay deals with GB4. Put shortly: as §1
The next assay has as its system HB3. The method, boiled down:
as §1

In another assay the test system is ICS. The method, boiled down:
as §1

Another assay has as its system JCK. Put shortly:
as §1

For the next assay, the system named is CP335. The method, boiled down: as §1

Results filed as inconclusive are left out. Activity calls are given as the source filed them. The call rests on the fitted dose curve; in most records, active means well fitted inhibition curve with a large enough effect; inconclusive means small, poorly fitted or top-dose-only effect; inactive means flat fitted curve, though single readings scatter.
Potency means the concentration at half of the fitted maximal effect.

In the case of `NCCNCCNCCN`, the Potency entry in the assay with CP269, in the assay with CP286, with CP291, in the assay with CP297, in the assay with CP305 and in the assay with CP315 was “inactive” each time. Also, the Potency result in the assay with CP325, with CP329, with DFO2036, in the assay on DIV14, in the assay on DIV17 and in the assay on DIV30 was “inactive” throughout. The Potency result in the assay on Dd2, in the assay with ECU, in the assay with FAB9, with GB4, in the assay with HB3 and in the assay on ICS was “inactive” each time. The Potency entry with JCK is “inactive”.
Regarding `C#CCN(C)Cc1ccccc1`, the Potency entry with CP269, in the assay with CP286, in the assay with CP291, with CP305, in the assay with CP315 and in the assay on CP325 was “inactive” throughout. The Potency result in the assay on CP329, in the assay on CP335, in the assay on DFO2036, in the assay on DIV14, with DIV17 and in the assay with DIV30 was “inactive” throughout. The Potency entry in the assay with Dd2, with ECU, with FAB9, in the assay on GB4, in the assay with HB3 and with ICS was “inactive” in each case. In addition, the Potency result in the assay on JCK was “inactive”.
In the case of `C[C@](N)(Cc1ccc(O)cc1)C(=O)O`, the Potency result in the assay on CP269, with CP286, with CP291, with CP297, in the assay on CP305 and with CP315 was “inactive” throughout. Moreover, the Potency result in the assay on CP325, in the assay on CP329, with CP335, in the assay on DFO2036, in the assay on DIV14 and with DIV17 was “inactive” in each case. Also, the Potency result in the assay on DIV30, in the assay with Dd2, in the assay on ECU, with FAB9, in the assay with GB4 and in the assay on HB3 was “inactive” throughout. Further, the Potency result in the assay with ICS and with JCK was “inactive” each time.
On to `CCn1cc(C(=O)O)c(=O)c2cnc(N3CCNCC3)nc21`, for which the Potency result in the assay on CP269, with CP286, in the assay with CP291, in the assay with CP297, in the assay with CP305 and with CP315 was “inactive” each time. The Potency entry with CP325, in the assay on CP329, in the assay on CP335, in the assay with DFO2036, in the assay on DIV14 and with DIV17 was “inactive” each time. Further, the Potency entry with DIV30, with Dd2, in the assay on ECU, in the assay on FAB9, in the assay with GB4 and in the assay with HB3 was “inactive” throughout. The Potency entry in the assay on JCK is “inactive”.
For the compound `CCCc1c(OCCCCc2nn[nH]n2)ccc(C(C)=O)c1O`, the Potency result in the assay with CP269, with CP286, with CP291, in the assay on CP297, in the assay with CP305 and in the assay with CP325 was “inactive” throughout. For the same compound, the Potency result in the assay on CP329, with CP335, with DFO2036, in the assay with DIV14, with DIV17 and with DIV30 was “inactive” each time. The Potency entry in the assay on Dd2, in the assay with ECU, in the assay with FAB9, in the assay with GB4, in the assay on HB3 and with ICS was “inactive” in each case. Also, the Potency result in the assay on JCK is “inactive”.
`Cc1cc(N)c2ccccc2[n+]1CCCCCCCCCC[n+]1c(C)cc(N)c2ccccc21`: the Potency was 510 nM (active) in the assay with CP269; 447 nM (active) in the assay on CP286; 405 nM (active) in the assay with CP291; 405 nM (active) in the assay on CP297; 228 nM (active) in the assay with CP305; 721 nM (active) in the assay with CP315. The Potency is 572 nM (active) in the assay with CP325; 642 nM (active) in the assay with CP329; 79.4 nM (active) in the assay on DFO2036; 161 nM (active) in the assay with DIV14; 287 nM (active) in the assay with DIV17; 256 nM (active) in the assay with DIV30. Besides, the Potency in the assay on Dd2 was 63.1 nM (active); in the assay with ECU it was 2510 nM (active); in the assay with FAB9, 199 nM (active); with GB4, 144 nM (active); with HB3, 794 nM (active); in the assay with ICS it was 100 nM (active). In the assay on JCK, the Potency is 1120 nM (active).
For the compound `CCOC(=O)[C@H](CCc1ccccc1)N[C@@H](C)C(=O)N1C(=O)N(C)C[C@H]1C(=O)O`, the Potency entry with CP269, in the assay on CP286, in the assay with CP291, with CP297, in the assay with CP305 and with CP315 was “inactive” in each case. Besides, the Potency result in the assay on CP325, in the assay on CP329, in the assay on CP335, in the assay on DFO2036, with DIV14 and in the assay with DIV17 was “inactive” in each case. Besides, the Potency entry in the assay on DIV30, with Dd2, in the assay with ECU, in the assay on FAB9, in the assay with GB4 and in the assay with HB3 was “inactive” each time. Besides, the Potency result in the assay on ICS and with JCK was “inactive” each time.
Regarding `C[C@H]1O[C@@H](n2cc(F)c(=O)[nH]c2=O)[C@H](O)[C@@H]1O`, the Potency entry with CP269, in the assay on CP286, with CP291, in the assay with CP297, in the assay on CP305 and in the assay on CP315 was “inactive” throughout. In addition, the Potency entry in the assay with CP325, in the assay with CP329, in the assay on CP335, in the assay on DFO2036, in the assay with DIV14 and in the assay on DIV17 was “inactive” in each case. Also, the Potency result in the assay on DIV30, with Dd2, with ECU, with FAB9, in the assay on GB4 and in the assay with HB3 was “inactive” throughout. In the assay on JCK, the Potency result was “inactive”.
`Cc1cc2c(cc1S(N)(=O)=O)S(=O)(=O)CCC2`: the Potency result with CP269, with CP286, in the assay with CP291, in the assay with CP297, in the assay with CP305 and in the assay on CP315 was “inactive” throughout. Besides, the Potency result in the assay on CP325, in the assay on CP329, with DFO2036, in the assay on DIV14, with DIV17 and in the assay with DIV30 was “inactive” throughout. Moreover, the Potency result with Dd2, in the assay on ECU, in the assay with FAB9, in the assay on GB4, in the assay on HB3 and in the assay on ICS was “inactive” throughout. Moreover, the Potency entry in the assay with JCK is “inactive”.
For the compound `Nc1ncnc2c1ncn2[C@@H]1O[C@H](CO)[C@@H](O)[C@H]1O`, the Potency entry with CP269, with CP286, in the assay with CP291, in the assay on CP305, in the assay on CP315 and with CP325 was “inactive” each time. For the same compound, the Potency entry in the assay on CP329, in the assay on CP335, in the assay with DFO2036, in the assay with DIV14, with DIV17 and with DIV30 was “inactive” throughout. The Potency result in the assay with Dd2, with ECU, with FAB9, in the assay on GB4, in the assay on HB3 and in the assay on ICS was “inactive” throughout. The Potency result in the assay with JCK was “inactive”.
Regarding `CCCCOC(=O)c1ccc(O)cc1`, the Potency result in the assay on CP269, in the assay on CP286, in the assay on CP291, with CP297, with CP305 and in the assay on CP315 was “inactive” each time. The Potency result in the assay on CP325, in the assay on CP329, in the assay on CP335, with DFO2036, in the assay with DIV14 and in the assay with DIV17 was “inactive” in each case. For the same compound, the Potency entry in the assay on DIV30, with Dd2, with ECU, in the assay on FAB9, in the assay with GB4 and in the assay on HB3 was “inactive” each time. For the same compound, the Potency entry in the assay on JCK was “inactive”.
Consider `Cc1ccc(C(C)C)cc2c(C)ccc1-2`, for which the Potency entry in the assay with CP269, with CP286, in the assay with CP291, with CP297, with CP305 and in the assay with CP315 was “inactive” throughout. Moreover, the Potency entry in the assay with CP325, in the assay with CP329, in the assay on CP335, with DFO2036, in the assay on DIV17 and in the assay with Dd2 was “inactive” in each case. Also, the Potency result in the assay on ECU, with FAB9, in the assay with GB4, in the assay with HB3, with ICS and in the assay with JCK was “inactive” each time.
With `CC1=C(CC(=O)O)c2cc(F)ccc2/C1=C\c1ccc(S(C)=O)cc1` (stereo unspecified), the Potency result in the assay with CP269, in the assay on CP286, with CP291, in the assay on CP297, in the assay on CP305 and in the assay with CP315 was “inactive” in each case. The Potency entry with CP325, with CP329, in the assay with CP335, in the assay on DFO2036, with DIV14 and with DIV17 was “inactive” in each case. The Potency result with DIV30, in the assay on Dd2, in the assay on ECU, in the assay with FAB9, in the assay on GB4 and in the assay on HB3 was “inactive” throughout. In addition, the Potency result in the assay on JCK is “inactive”.
Take `COc1ccc(Cl)cc1C(=O)NCCc1ccc(S(=O)(=O)NC(=O)NC2CCCCC2)cc1`: the Potency result in the assay on CP269, with CP286, in the assay with CP291, with CP297, in the assay with CP305 and in the assay on CP315 was “inactive” throughout. Moreover, the Potency result in the assay with CP325, in the assay on CP329, with CP335, in the assay on DFO2036, in the assay on DIV14 and in the assay on DIV17 was “inactive” throughout. Besides, the Potency entry with DIV30, in the assay with Dd2, with FAB9, with GB4, in the assay with HB3 and in the assay with ICS was “inactive” each time. Also, the Potency result in the assay on JCK was “inactive”.
As for `O=C(O)CN1C(=O)c2cccc3cccc(c23)C1=O`, the Potency entry with CP269, in the assay with CP286, in the assay with CP291, in the assay with CP297, with CP305 and in the assay on CP315 was “inactive” throughout. In addition, the Potency result in the assay on CP325, in the assay on CP329, in the assay with CP335, with DFO2036, with DIV14 and in the assay on DIV17 was “inactive” throughout. Also, the Potency result with DIV30, in the assay on Dd2, in the assay with ECU, in the assay on FAB9, with HB3 and in the assay on ICS was “inactive” each time. Also, the Potency result with JCK is “inactive”.

Values taken from PubChem BioAssay (NCATS).
